# Reference: PMC11062922 (Nature Chemical Biology, 2023)
# Where two headings read alike, the source gives them in different places.
# Columns and labels:
# Parameters in all cases: species or system human, MV4-11 + K-562 + COLO205 + SK-N-BE2 + OVCAR-8
# [1] = test system: ATM; conditions: read-out: apparent Kd, compound concentrations: 100 nM and 1000 nM (sheet 'Samples'), n = 1
# [2] = test system: GSK3A; conditions: read-out: apparent Kd, compound concentrations: 100 nM and 1000 nM (sheet 'Samples'), n = 1
# [3] = test system: GSK3B; conditions: read-out: apparent Kd, compound concentrations: 100 nM and 1000 nM (sheet 'Samples'), n = 1
# [4] = test system: PIK3CA; conditions: read-out: apparent Kd; compound concentrations: 100 nM and 1000 nM (sheet 'Samples'), CATDS: 0.224567790498646; n = 1
# [5] = test system: AURKA; conditions: read-out: apparent Kd; compound concentrations: 100 nM and 1000 nM (sheet 'Samples'), CATDS: 7.2357375689978506E-2; n = 1
# [6] = test system: AURKB; conditions: read-out: apparent Kd; compound concentrations: 100 nM and 1000 nM (sheet 'Samples'), CATDS: 8.33802174361232E-2; n = 1
# [7] = test system: BTK; conditions: read-out: apparent Kd; compound concentrations: 100 nM and 1000 nM (sheet 'Samples'), CATDS: 2.7906188232160099E-2; n = 1
# [8] = test system: CDK6; conditions: read-out: apparent Kd; compound concentrations: 100 nM and 1000 nM (sheet 'Samples'), CATDS: 2.6039683989772199E-2; n = 1
# [9] = test system: DDR1; conditions: read-out: apparent Kd; compound concentrations: 100 nM and 1000 nM (sheet 'Samples'), CATDS: 3.3765649508464002E-2; n = 1
# [10] = test system: DDR2; conditions: read-out: apparent Kd; compound concentrations: 100 nM and 1000 nM (sheet 'Samples'), CATDS: 2.4811754642975199E-2; n = 1
# [11] = test system: EPHA1; conditions: read-out: apparent Kd; compound concentrations: 100 nM and 1000 nM (sheet 'Samples'), CATDS: 5.8966427250755599E-2; n = 1
# [12] = test system: EPHA2; conditions: read-out: apparent Kd; compound concentrations: 100 nM and 1000 nM (sheet 'Samples'), CATDS: 2.87381973097037E-2; n = 1
# [13] = test system: EPHA5; conditions: read-out: apparent Kd; compound concentrations: 100 nM and 1000 nM (sheet 'Samples'), CATDS: 2.6468271871748401E-2; n = 1
# [14] = test system: EPHA7; conditions: read-out: apparent Kd; compound concentrations: 100 nM and 1000 nM (sheet 'Samples'), CATDS: 2.4521911619802599E-2; n = 1
# [15] = test system: EPHB1; conditions: read-out: apparent Kd; compound concentrations: 100 nM and 1000 nM (sheet 'Samples'), CATDS: 4.12835328689228E-2; n = 1
# [16] = test system: EPHB3; conditions: read-out: apparent Kd; compound concentrations: 100 nM and 1000 nM (sheet 'Samples'), CATDS: 2.2990547954998001E-2; n = 1
# [17] = test system: EPHB4; conditions: read-out: apparent Kd; compound concentrations: 100 nM and 1000 nM (sheet 'Samples'), CATDS: 2.6241533264211699E-2; n = 1
# [18] = test system: EPHB6; conditions: read-out: apparent Kd; compound concentrations: 100 nM and 1000 nM (sheet 'Samples'), CATDS: 2.2781408813982901E-2; n = 1
# [19] = test system: FGFR1; conditions: read-out: apparent Kd; compound concentrations: 100 nM and 1000 nM (sheet 'Samples'), CATDS: 3.1616918928168397E-2; n = 1
# [20] = test system: FLT4; conditions: read-out: apparent Kd; compound concentrations: 100 nM and 1000 nM (sheet 'Samples'), CATDS: 7.7146870041813295E-2; n = 1
# [21] = test system: IRAK1; conditions: read-out: apparent Kd; compound concentrations: 100 nM and 1000 nM (sheet 'Samples'), CATDS: 2.4333511791148201E-2; n = 1
# [22] = test system: MAP3K5; conditions: read-out: apparent Kd; compound concentrations: 100 nM and 1000 nM (sheet 'Samples'), CATDS: 2.5132787541446201E-2; n = 1
# [23] = test system: MAP3K6; conditions: read-out: apparent Kd; compound concentrations: 100 nM and 1000 nM (sheet 'Samples'), CATDS: 2.24428147169137E-2; n = 1
# [24] = test system: PAK4; conditions: read-out: apparent Kd; compound concentrations: 100 nM and 1000 nM (sheet 'Samples'), CATDS: 2.7893369435470699E-2; n = 1
# [25] = test system: PDGFRB; conditions: read-out: apparent Kd; compound concentrations: 100 nM and 1000 nM (sheet 'Samples'), CATDS: 2.3035756841704998E-2; n = 1
# [26] = test system: PLK4; conditions: read-out: apparent Kd; compound concentrations: 100 nM and 1000 nM (sheet 'Samples'), CATDS: 9.4443768096787298E-2; n = 1
# [27] = test system: PTK2; conditions: read-out: apparent Kd; compound concentrations: 100 nM and 1000 nM (sheet 'Samples'), CATDS: 0.104516847999243; n = 1
# [28] = test system: RET; conditions: read-out: apparent Kd; compound concentrations: 100 nM and 1000 nM (sheet 'Samples'), CATDS: 0.104878429822753; n = 1
# [29] = test system: SLK; conditions: read-out: apparent Kd; compound concentrations: 100 nM and 1000 nM (sheet 'Samples'), CATDS: 2.57372154872102E-2; n = 1
# [30] = test system: STK10; conditions: read-out: apparent Kd; compound concentrations: 100 nM and 1000 nM (sheet 'Samples'), CATDS: 4.1679333810588297E-2; n = 1
# [31] = test system: TEC; conditions: read-out: apparent Kd; compound concentrations: 100 nM and 1000 nM (sheet 'Samples'), CATDS: 3.46380925591862E-2; n = 1
# [32] = test system: TGFBR1; conditions: read-out: apparent Kd; compound concentrations: 100 nM and 1000 nM (sheet 'Samples'), CATDS: 3.4751131583425202E-2; n = 1
# [33] = test system: TNK1; conditions: read-out: apparent Kd; compound concentrations: 100 nM and 1000 nM (sheet 'Samples'), CATDS: 3.18258683294073E-2; n = 1
smiles,measurement,setting,value
O=C1NC(=O)C(N2CCc3ccccc32)=C1c1ccc(Cl)cc1 [SB-333612],potency estimated from few doses,[1]; CATDS: 1,265 nM
Cc1c(C2=C(c3cn(C)c4ccccc34)C(=O)NC2=O)c2ccccc2n1C [RO0317777-000],potency estimated from few doses,[1]; CATDS: 0.73643038354307599,20.1 nM
same,potency estimated from few doses,[2]; CATDS: 0.20080889855539999,343 nM
same,potency estimated from few doses,[3]; CATDS: 0.19196654372997399,397 nM
same,potency estimated from few doses,[4],247 nM
CC(=O)Nc1ccc2c(c1)C(c1ccccc1Cl)=Nc1c(n[nH]c1C)N2 [RO0281752-000],potency estimated from few doses,[5],151 nM
same,potency estimated from few doses,[6],121 nM
same,potency estimated from few doses,[7],1080 nM
same,potency estimated from few doses,[8],1320 nM
same,potency estimated from few doses,[9],658 nM
same,potency estimated from few doses,[10],1540 nM
same,potency estimated from few doses,[11],213 nM
same,potency estimated from few doses,[12],992 nM
same,potency estimated from few doses,[13],1260 nM
same,potency estimated from few doses,[14],1600 nM
same,potency estimated from few doses,[15],421 nM
same,potency estimated from few doses,[16],2020 nM
same,potency estimated from few doses,[17],1290 nM
same,potency estimated from few doses,[18],2090 nM
same,potency estimated from few doses,[19],772 nM
same,potency estimated from few doses,[20],136 nM
same,potency estimated from few doses,[2]; CATDS: 2.5407151234935001E-2,1430 nM
same,potency estimated from few doses,[3]; CATDS: 2.45501369034281E-2,1600 nM
same,potency estimated from few doses,[21],1650 nM
same,potency estimated from few doses,[22],1480 nM
same,potency estimated from few doses,[23],2220 nM
same,potency estimated from few doses,[24],1080 nM
same,potency estimated from few doses,[25],2000 nM
same,potency estimated from few doses,[26],100 nM
same,potency estimated from few doses,[27],86.4 nM
same,potency estimated from few doses,[28],86 nM
same,potency estimated from few doses,[29],1370 nM
same,potency estimated from few doses,[30],413 nM
same,potency estimated from few doses,[31],620 nM
same,potency estimated from few doses,[32],615 nM
same,potency estimated from few doses,[33],760 nM
